Assay results: PubChem BioAssay AID623865 (Southern Research Specialized Biocontainment Screening …, 2012)

Test: West Nile virus CPE inhibitors, flavivirus guanylyltransferase probe project, cell-based, secondary screen (AID 623865)
Settings: West Nile virus CPE inhibition assay; series mostly up to 50 µM; CPE inhibition: at the top concentration; call rule not given here

CPE inhibition, inactive:
O=C(O)CSc1cc(NS(=O)(=O)c2ccc(F)cc2)c2ccccc2c1O 6.24%
Cc1ccc(S(=O)(=O)Nc2cc(SCC(=O)O)c(O)c3ccccc23)cc1 3.27%
COc1ccc(OC)c(S(=O)(=O)Nc2cc(SCC(=O)O)c(O)c3ccccc23)c1 4.21%
O=S(=O)(Nc1cc(SCc2ccccc2)c(O)c2ccccc12)c1ccc(Cl)cc1 1.23%
Cn1c(=O)c2[nH]c(-c3ccc(Cl)cc3)c(O)c2n(C)c1=O 2.76%
O=S(=O)(Nc1cc(Sc2ccccc2)c(O)c2ccccc12)c1ccc(F)cc1 1.58%
O=C(O)CSc1cc(NS(=O)(=O)c2cccc3cccnc23)c2ccccc2c1O 3.3%
O=S(=O)(Nc1cc(Sc2ncn[nH]2)c(O)c2ccccc12)c1ccc(F)cc1 0.42%
O=[N+]([O-])c1cccc(S(=O)(=O)Nc2cc(SCc3ccccc3)c(O)c3ccccc23)c1 2.16%
Cc1cc(F)ccc1S(=O)(=O)Nc1cc(SCC(=O)O)c(O)c2ccccc12 5.52%
O=S(=O)(Nc1cc(Cl)c(O)c2ccccc12)c1ccc(F)cc1 1.6%
O=C(O)CSc1cc(NS(=O)(=O)c2ccc(Cl)cc2)c2ccccc2c1O 1.89%
O=[N+]([O-])c1cccc(S(=O)(=O)Nc2cc(Sc3nc4ccccc4s3)c(O)c3ccccc23)c1 1.19%
Cn1c(=O)c2[nH]c(-c3ccccc3)c(O)c2n(C)c1=O 2.6%
O=C(O)CSc1cc(NS(=O)(=O)c2cccc([N+](=O)[O-])c2)c2ccccc2c1O 1.51%
Cc1ccc(S(=O)(=O)Nc2cc(Sc3nc(C)cc(C)n3)c(O)c3ccccc23)cc1 0.88%
Cc1cc(C)c(S(=O)(=O)Nc2cc(SCC(=O)O)c(O)c3ccccc23)c(C)c1 1.97%
O=C(O)CSc1cc(NS(=O)(=O)c2ccc(Br)cc2)c2ccccc2c1O 1.32%
